Among the data in PubChem BioAssay (NCI) are growth inhibition values, retold here.

The panel holds about 79,000 compounds, 15% with a hit somewhere; the sample as a whole holds those more often. A number with no mark means an inactive call. Active and inactive are the calls of the source. Rule as the data show it: active = growth inhibition above about 70%; inactive = the rest. Starred links: 1 amine or outer side, 2 acyl side, 3 side chain; linkers in the order of their positions; H or OH if unused. Positions of bridges follow the written chain, without caps; N, C: chain ends. Non-standard residues stand in square brackets, D forms with d. Residues, ends and D or L forms follow the SMILES beside them. Chains are numbered I, II in the order given. Actinocin(9to1) = Cc1c2oc3c(C)ccc(C(=O)[*:1])c3nc-2c(C(=O)[*:2])c(N)c1=O; aThr = C[C@H](O)[C@H](N)C(=O)O; NMeV = CN[C@H](C(=O)O)C(C)C; Sar = CNCC(=O)O

This assay in a line: NCI Yeast Anticancer Drug Screen. Data for the rad52 strain (AID 147).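 Also: 0% = growth of vehicle-treated control cultures.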 To be noted: S. cerevisiae rad52 mutant growth inhibition, active compounds read high. The method, then: Growth inhibition of yeast strains with defined genetic alterations is measured as a screen for potential anti-cancer activity. Selected strains with alterations in DNA damage repair or cell cycle control were exposed to compounds and growth inhibition was measured relative to vehicle treated controls. The strain used in this assay is rad52

In the case of `CCOC(=O)C1=C(C)NC(C)=C(C(=O)OCC)C1c1cccc([N+](=O)[O-])c1`, the growth inhibition reads like this: (at 1.2 µM) -90%; (at 3.7 µM) -81%; (at 11.0 µM) -35%; (at 33.0 µM) 17%; (at 100.0 µM) 73% (active).
With `Cc1c2oc3c(C)ccc(C(=O)N[C@@H]4C(=O)N[C@H](C(C)C)C(=O)N5CCC[C@H]5C(=O)N(C)CC(=O)N(C)[C@@H](C(C)C)C(=O)O[C@H]4C)c3nc-2c(C(=O)N[C@@H]2C(=O)N[C@H](C(C)C)C(=O)N3CCC[C@H]3C(=O)N(C)CC(=O)N(C)[C@@H](C(C)C)C(=O)O[C@H]2C)c(N)c1=O` (I: [aThr][dV]P[Sar][NMeV] / II: [aThr][dV]P[Sar][NMeV]; ester I:1-I:C, II:1-II:C; linker I:N-II:N via Actinocin(9to1)), the growth inhibition is, setting by setting: (at 1.2 µM) 5%; (at 3.7 µM) 38%; (at 11.0 µM) 85% (active); (at 33.0 µM) 96% (active); (at 100.0 µM) 98% (active).
Consider `Clc1ccc(C(c2ccc(Cl)cc2)N2CCNCC2)cc1`, for which the growth inhibition was 2% (at 1.2 µM); -3% (at 3.7 µM); -1% (at 11.0 µM); 46% (at 33.0 µM); 98% (active) (at 100.0 µM).
The like results for `Cc1ccc(P(c2ccc(C)cc2)c2ccc(C)cc2)cc1` were, in that order, -11%, -12%, 1%, 11% and 23%.
Consider `COc1ccc2c(C)cc(N/N=C/c3sccc3C)nc2c1`, for which the growth inhibition is -31% (at 1.2 µM); -45% (at 3.7 µM); -35% (at 11.0 µM); 29% (at 33.0 µM); 18% (at 100.0 µM).
Turning to `CN(C)/N=N/c1nc[nH]c1C(N)=O`, the growth inhibition is -2% (at 1.2 µM); 1% (at 3.7 µM); 8% (at 11.0 µM); 31% (at 33.0 µM); 95% (active) (at 100.0 µM).
For the compound `BrC/C=C/C[P+](c1ccccc1)(c1ccccc1)c1ccccc1`, the growth inhibition (at 1.2 µM) was 8%; the growth inhibition (at 3.7 µM) was 27%; the growth inhibition (at 11.0 µM) is 96% (active); the growth inhibition (at 33.0 µM) was 98% (active); the growth inhibition (at 100.0 µM) was 99% (active).
For `Cc1ccc(S(=O)(=O)N/N=C/c2c(O)ccc3ccccc23)cc1`, in that order: -8%, 9%, 81% (active), 83% (active) and 79% (active).
